In the supplement of paper PMC3342239:

Each compound was assayed on Saccharomyces cerevisiae (assay: fraction of cells in G1 phase (DNA content, flow cytometry); higher = more cells with unreplicated DNA (G1 delay)). Details: temperature: 30 C; YPD; JTY2953 pdr5 snq2 (sensitized); drug added to: cultures diluted from stationary phase; 6-7 h.
How it was run: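 Overnight cultures of sensitized JTY2953 were diluted 1∶200 into drug at a final 20 µg/ml and fixed after 6–7 h, and further runs treated dividing JTY2953 or BY4741, fixing them 6 h and 4.33 h later respectively. All growth used YPD at 30°C with S. cerevisiae and library drugs. After ethanol fixation and SYTOX Green staining, flow cytometry recorded 10,000 events. The G1 fraction equals the Dean-Jett-Fox G1 peak area over the G1 plus G2/M areas.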

In order of rising “fraction of cells in G1 phase” value:
1. Cc1nccn1CC1CCc2c(c3ccccc3n2C)C1=O (stereo not given) [Ondansetron] (68.1729 µM)  0.463
2. CCN1CCCC1CNC(=O)c1cc(S(=O)(=O)CC)c(N)cc1OC (stereo not given) [Amisulpride] (54.1272 µM)  0.471
3. CO[C@H]1/C=C/O[C@@]2(C)Oc3c(C)c(O)c4c(O)c(cc(O)c4c3C2=O)NC(=O)/C(C)=C\C=C\[C@H](C)[C@H](O)[C@@H](C)[C@@H](O)[C@@H](C)[C@H](OC(C)=O)[C@@H]1C [Rifamycin sv] (28.7035 µM)  0.477
4. CC(C(=O)O)c1ccc2c(c1)Cc1cccnc1O2 (stereo not given) [Pranoprofen] (78.3466 µM)  0.479
5. CCOC(=O)[C@H](CCc1ccccc1)N[C@@H](C)C(=O)N1[C@H](C(=O)O)C[C@@H]2CCC[C@@H]21 [Ramipril] (48.0167 µM)  0.482
6. O=P(O)(O)C(O)(Cn1ccnc1)P(=O)(O)O [Zoledronic acid] (73.5045 µM)  0.486
7. Cn1c(=O)c2[nH]cnc2n(C)c1=O [Aminophylline] (111.008 µM)  0.49
8. CCN[C@H]1C[C@H](C)S(=O)(=O)c2sc(S(N)(=O)=O)cc21 [Dorzolamide] (61.6443 µM)  0.499
9. O=C(O)c1cccnc1Nc1cccc(C(F)(F)F)c1 [Niflumic acid] (70.8657 µM)  0.505
10. COc1cc2ncnc(Nc3ccc(F)c(Cl)c3)c2cc1OCCCN1CCOCC1 [Gefitinib] (44.7514 µM)  0.535
